Reference: PubChem BioAssay (Tox21)
Unmarked numbers belong to inactive results. Inconclusive results are not listed. The source made the active and inactive calls. Calls follow the shape of the dose curve; as a rule, active = well fitted curve in the direction sought with a large enough effect in the repeat runs; inconclusive = weak or mixed curves; inactive = no such curve, though single readings can be large; an effect the other way counts as inactive or inconclusive.

system: not listed separately; test: Caspase-3/7 induction in CHO-K1 cells by small molecules, qHTS assay (AID 1346980); conditions: CHO-K1 caspase-3/7 induction, Caspase-Glo luminescence, 17 h; series mostly up to 92.4 µM; caspase-3/7 activation: at the top concentration; also: nearly all actives have a fitted effect of over 15% in size
In short: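 Wild-type CHO-K1 cells exposed to compounds for 17hr at 37 C, 5% CO2. Caspase-3/7 activity then measured by Caspase-Glo 3/7 luminescence after 30min at room temperature.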
% is scaled to controls: 0 for no effect and ±100 for the full control effect.

| Compound | caspase-3/7 activation |
| --- | --- |
| CCCCCCCCOC(=O)c1ccc(C(=O)OCCCCCCCC)c(C(=O)OCCCCCCCC)c1 | 0.0399% |
| CC(C)O.CC(C)O.OCCN(CCO)CCO.OCCN(CCO)CCO.[Ti] | 0.0318% |
| C[N+](C)(C)CCCl | -1.05% |
| C=CCN1CC[C@]23c4c5ccc(O)c4O[C@H]2C(=O)CC[C@@]3(O)[C@H]1C5 | -0.297% [at 42.5 µM] |
| CCOC(=O)C(Cl)C(C)=O (configuration not stated) | 0.314% |
| COC(=O)c1cncn1C(C)c1ccccc1 (configuration not stated) | -0.531% [at 42.5 µM] |
| Clc1cc(Cl)c(Cl)c(Cl)c1 | 1.22% |
| CCBr | -0.393% |
| CCOP(O)OCC | 0.217% |
| CC(C)(OO)c1ccccc1 | -0.441% |
| CC/C(=N\OC/C=C/Cl)C1=C(O)CC(C2CCOCC2)CC1=O (configuration not stated) | -0.232% |
| CC(C)(CCl)C(=O)Cl | 0.033% |
| C=CC(=O)OCC(C)O (configuration not stated) | -0.239% |
| C[C@H]1CNCCc2ccc(Cl)cc21 | 0.361% [at 42.5 µM] |
| CCC(Br)(CC)C(=O)NC(N)=O | 0.0565% |
| COC(C)(C)CCC[C@H](C)C/C=C/C(C)=C/C(=O)OC(C)C | 1.2% |
| Clc1cc(C(Cl)(Cl)Cl)cnc1Cl | 0.425% |
| CCCCNP(N)(N)=S | -0.52% |
| O=C(O)C(F)(F)C(F)(F)C(F)(F)C(F)(F)C(F)(F)C(F)(F)C(F)(F)C(F)(F)C(F)(F)F | -0.717% |
| C#CCOC(C(=O)OCCN(C)C)(c1ccccc1)c1ccccc1 | 0.464% [at 42.5 µM] |
| O=S(=O)(Cl)c1ccccc1 | 0.511% |
| Cc1cc(=O)[nH]o1 | 0.107% |
| CNC(C)Cc1ccccc1OC (configuration not stated) | 1.29% [at 42.5 µM] |
| c1ccc(CN2CCNCC2)cc1 | -0.547% [at 240 µM] |
| CCCCCC[N+](=O)[O-] | -1.02% |

system: not listed separately; test: Caspase-3/7 induction in HepG2 cells by small molecules, qHTS cell viability counter screen (AID 1346981); conditions: CellTiter-Fluor fluorescence, 17 h; series mostly up to 92.4 µM; activity change, negative = cytotoxicity: at the top concentration; also: nearly all actives have a fitted effect of over 30% in size
In short: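 In this quantitative HTS counter screen, compounds delivered in DMSO were left on unmodified HepG2 cells for 16 hr at 37 C. Viability was then determined fluorometrically with CellTiter-Fluor, in parallel with caspase-3/7 induction in the same wells.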

| Compound | activity change, negative = cytotoxicity |
| --- | --- |
| CCCCCCCCOC(=O)c1ccc(C(=O)OCCCCCCCC)c(C(=O)OCCCCCCCC)c1 | 0.0782% |
| CC(C)O.CC(C)O.OCCN(CCO)CCO.OCCN(CCO)CCO.[Ti] | -0.43% |
| C[N+](C)(C)CCCl | -1.09% |
| C=CCN1CC[C@]23c4c5ccc(O)c4O[C@H]2C(=O)CC[C@@]3(O)[C@H]1C5 | -1.6% [at 42.5 µM] |
| CCOC(=O)C(Cl)C(C)=O (configuration not stated) | 1.09% |
| CC(Cl)Cl | 0.191% |
| C=COC(C)=O | -1.25% |
| COC(=O)c1cncn1C(C)c1ccccc1 (configuration not stated) | -1.3% [at 42.5 µM] |
| Clc1cc(Cl)c(Cl)c(Cl)c1 | 0.383% |
| C[C@@H]1CC[C@H]2[C@@H](C)C(=O)O[C@@H]3O[C@@]4(C)CC[C@@H]1[C@]32OO4 | -0.575% [at 42.5 µM] |
| CCBr | -8.02% |
| CCOP(O)OCC | -0.377% |
| CC(C)(OO)c1ccccc1 | -0.421% |
| CC1C(=O)C[C@]2(C(C)C)C[C@H]12 (some centres not stated) | 6.01% |
| CC/C(=N\OC/C=C/Cl)C1=C(O)CC(C2CCOCC2)CC1=O (configuration not stated) | -2.02% |
| CC(C)(CCl)C(=O)Cl | 9.33% |
| CCOS(C)(=O)=O | 1.02% |
| CCC(Br)(CC)C(=O)NC(N)=O | 8.3% |
| CCCCNP(N)(N)=S | 0.158% |
| CC(=O)[C@H]1CC[C@H]2[C@@H]3CC[C@H]4C[C@](C)(O)CC[C@]4(C)[C@H]3CC[C@]12C | 7.15% [at 42.5 µM] |
| O=C(O)C(F)(F)C(F)(F)C(F)(F)C(F)(F)C(F)(F)C(F)(F)C(F)(F)C(F)(F)C(F)(F)F | -0.465% |
| C#CCOC(C(=O)OCCN(C)C)(c1ccccc1)c1ccccc1 | -0.848% [at 42.5 µM] |
| O=S(=O)(Cl)c1ccccc1 | 12.7% |
| Cc1cc(=O)[nH]o1 | -0.493% |
| O=C(O)COc1ccc(Cl)cc1 | -0.184% |
| c1ccc(CN2CCNCC2)cc1 | -0.582% [at 240 µM] |
| CCN(C)N=O | 5.08% |
| O=S1OC[C@@H]2[C@H](CO1)[C@]1(Cl)C(Cl)=C(Cl)[C@@]2(Cl)C1(Cl)Cl (some centres not stated) | -2.4% |
| CCCCCC[N+](=O)[O-] | -16.5% |

target: Nuclear receptor subfamily 1 group I member 2 (Homo sapiens) (UniProt O75469); test: Human pregnane X receptor (PXR) small molecule agonists, qHTS assay (AID 1346982); conditions: PXR-Luc HepG2, CYP3A4 luciferase reporter, 24 h; series mostly up to 92.4 µM; activation: at the top concentration; also: nearly all actives have a fitted effect of over 35% in size; also: potency is read from the fitted curve at half-maximal effect
Sequence (O75469 whole entry, looked up): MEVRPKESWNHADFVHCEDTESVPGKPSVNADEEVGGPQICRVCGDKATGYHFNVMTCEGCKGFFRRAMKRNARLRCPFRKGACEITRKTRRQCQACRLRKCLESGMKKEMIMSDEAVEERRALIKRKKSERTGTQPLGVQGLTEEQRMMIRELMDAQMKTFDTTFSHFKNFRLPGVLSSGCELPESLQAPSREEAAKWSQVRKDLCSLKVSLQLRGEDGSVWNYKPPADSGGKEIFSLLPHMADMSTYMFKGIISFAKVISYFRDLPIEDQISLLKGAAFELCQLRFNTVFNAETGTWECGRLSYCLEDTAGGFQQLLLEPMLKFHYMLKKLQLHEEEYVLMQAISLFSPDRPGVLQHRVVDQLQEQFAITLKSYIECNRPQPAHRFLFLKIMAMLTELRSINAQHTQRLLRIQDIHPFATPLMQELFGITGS
In short: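 Reporter HepG2 cells expressing PXR-Luc are cultured in charcoal-stripped FBS (5%), treated with compounds for 24 hr at 37 C, and assayed by ONE-Glo luminescence after 30 min at room temperature.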

| Compound | activation | Potency |
| --- | --- | --- |
| CCCCCCCCOC(=O)c1ccc(C(=O)OCCCCCCCC)c(C(=O)OCCCCCCCC)c1 | -1.01% | – |
| CC(C)O.CC(C)O.OCCN(CCO)CCO.OCCN(CCO)CCO.[Ti] | 16.7% | – |
| CCOC(=O)C(Cl)C(C)=O (configuration not stated) | 5.07% | – |
| CC(Cl)Cl | 2.26% | – |
| C=COC(C)=O | 18.5% | – |
| COC(=O)c1cncn1C(C)c1ccccc1 (configuration not stated) | 1.69% [at 42.5 µM] | – |
| Clc1cc(Cl)c(Cl)c(Cl)c1 | -3.47% | – |
| CCBr | 21.2% | – |
| CCOP(O)OCC | 2.57% | – |
| CC(C)(OO)c1ccccc1 | -0.647% | – |
| CC/C(=N\OC/C=C/Cl)C1=C(O)CC(C2CCOCC2)CC1=O (configuration not stated) | 9.59% | – |
| C=CC(=O)OCC(C)O (configuration not stated) | -22.2% | – |
| CCOS(C)(=O)=O | 26.1% | – |
| C[C@H]1CNCCc2ccc(Cl)cc21 | -6.18% [at 42.5 µM] | – |
| CCC(Br)(CC)C(=O)NC(N)=O | 8.75% | – |
| COC(C)(C)CCC[C@H](C)C/C=C/C(C)=C/C(=O)OC(C)C | – | 24.3 µM (active) |
| Clc1cc(C(Cl)(Cl)Cl)cnc1Cl | – | 54.5 µM (active) |
| CCCCNP(N)(N)=S | 17.7% | – |
| CC(=O)[C@H]1CC[C@H]2[C@@H]3CC[C@H]4C[C@](C)(O)CC[C@]4(C)[C@H]3CC[C@]12C | -0.903% [at 42.5 µM] | – |
| O=C(O)C(F)(F)C(F)(F)C(F)(F)C(F)(F)C(F)(F)C(F)(F)C(F)(F)C(F)(F)C(F)(F)F | -24.6% | – |
| O=S(=O)(Cl)c1ccccc1 | 2.14% | – |
| Cc1cc(=O)[nH]o1 | -9.34% | – |
| O=C(O)COc1ccc(Cl)cc1 | -8.93% | – |
| CNC(C)Cc1ccccc1OC (configuration not stated) | -3.87% [at 42.5 µM] | – |
| c1ccc(CN2CCNCC2)cc1 | -7.04% [at 240 µM] | – |
| CCN(C)N=O | 5.24% | – |
| ClCc1ccccc1 | – | 60.8 µM (active) |
| O=S1OC[C@@H]2[C@H](CO1)[C@]1(Cl)C(Cl)=C(Cl)[C@@]2(Cl)C1(Cl)Cl (some centres not stated) | – | 30.6 µM (active) |
